Inconclusive results are not listed. A call without a number means that no potency is given here. Values without a mark were called inactive. Calls of active or inactive are those of the source. The call rests on the fitted dose curve; in most records, active means well fitted cell-killing curve with a large enough effect in the repeat runs; inconclusive means weak or mixed curves, or effect the other way; inactive means no such curve, though single readings can be large or run the other way.

This test can be described thus: qHTS assay to identify small molecule antagonists of the glucocorticoid receptor (GR) signaling pathway - cell viability counter screen (AID 720693). Further: nearly all actives have a fitted effect of over 55% in size. The settings on record: GR-bla HeLa viability, CellTiter-Glo luminescence, 18 h, with 5 nM dexamethasone present; series mostly up to 58.5 µM; viability change, negative = cytotoxic: at the top concentration. The text has this: National Center for Advancing Translational Sciences [NCATS]
NIH Chemical Genomics Center [NCGC]
U.S. Environmental Protection Agency [EPA]
National Institutes of Environmental Health Sciences [NIEHS]
National Toxicology Program [NTP]
U.S. Food and Drug Administration [FDA]
The Glucocorticoid receptor (GR) is one of the members of the nuclear receptor family of ligand-dependent transcription factors. GR plays a critical role in carbohydrate, protein and lipid metabolisms and programmed cell death. CellSensor GR-bla HeLa cell line (Invitrogen) contains a beta-lactamase reporter gene under the control of the glucocorticoid response element stably integrated into HeLa cells, a cervical cancer cell line that expresses glucocorticoid receptor. The activation of the reporter gene under culture conditions can be detected by fluorescence intensity. This cell line has been used to screen the Tox21 10K compound library and to identify the compounds that inhibit the GR signaling. The cytotoxicity of the Tox21 compound library against the GR-bla HeLa cell line was tested in parallel by measuring the cell viability using CellTiter-Glo assay in the same wells.
Tox21 Assay Protocol Summary:
The GR-bla HeLa cells were dispensed at 1500 cells/5 ul/well in 1536-well black wall/clear bottom plates using a Multidrop Combi (ThermoFisher Scientific, Waltham, MA) dispenser. After the assay plates were incubated at a 37 C/5% CO2 incubator for 4 hours, 23 nL of compounds dissolved in DMSO, positive controls or DMSO only was transferred to the assay plate by a pintool station (Kalypsys, San Diego, CA), followed by addition of 1 uL of dexamethasone (5 nM, final concentration in the well). The plates were incubated at 37 C for 18 hours. After 1 uL of LiveBLAzerTM B/G FRET substrate was added using a Flying Reagent Dispenser (Aurora Discovery, San Diego, CA), the plates were incubated at room temperature (RT) for 2 hours, and fluorescence intensity was measured by an Envision plate reader (PerkinElmer, Shelton, CT). After measurement of bla assay, 3 ul CellTiter-Glo (Promega, Madison, WI) was added to measure the cytotoxicity and the plates were then incubated at RT for 30 min. The luminescence was measured using a ViewLux (Perkin Elmer) plate reader.
On to `CC/C=C(\C(=O)N[C@@H]1C(=O)N2C(C(=O)OCOC(=O)C(C)(C)C)=C(COC(N)=O)CS[C@H]12)c1csc(N)n1`, for which the Potency entry was “inactive”.

Regarding `Oc1ccc(Cc2ccccc2O)cc1`, the Potency entry is “inactive”.

Turning to `NC(N)=S`, the Potency result is “inactive”.

Turning to `CC(O)CNCC(C)O` (stereo not given), the Potency entry was “inactive”.

Turning to `OCc1ccc(Cl)cc1Cl`, the Potency entry is “inactive”.

As for `Cc1cc(CC(=O)O)n(C)c1C(=O)c1ccc(Cl)cc1`, the Potency entry is “inactive”.

`Cc1nnc(NS(=O)(=O)c2ccc(N)cc2)s1`: the Potency entry was “inactive”.

For `CCOC(=O)c1ccc(O)cc1`, the Potency result is “inactive”.

Take `N[C@@H](Cc1cc(I)c(Oc2ccc(O)c(I)c2)c(I)c1)C(=O)O`: the Potency result is “inactive”.

On to `CC1(C)[C@@H](O[C@H]2O[C@H](C(=O)O)[C@@H](O)[C@H](O)[C@H]2O[C@@H]2O[C@H](C(=O)O)[C@@H](O)[C@H](O)[C@H]2O)CC[C@]2(C)[C@H]3C(=O)C=C4[C@@H]5C[C@@](C)(C(=O)O)CC[C@]5(C)CC[C@@]4(C)[C@]3(C)CC[C@@H]12`, for which the Potency entry was “inactive”.

As for `OCC(O)CS` (stereo not given), the Potency entry is “inactive”.

Consider `CCCCCCC(=O)O`, for which the Potency entry is “inactive”.

For the compound `Cc1ccccc1C=O`, the Potency entry is “inactive”.

In the case of `O=C1O[C@H]([C@H](O)CO)C(O)=C1O`, the Potency result is “inactive”.

Turning to `C=C(C)CC(C)(C)C`, the Potency entry was “inactive”.

As to `Cc1cc(C)c(O)c(C)c1`, the Potency result was “inactive”.

Turning to `CC(=O)OC(C)(C)C1CC=C(C)CC1` (stereo not given), the Potency result is “inactive”.

`O=C(NCC1CCCCN1)c1cc(OCC(F)(F)F)ccc1OCC(F)(F)F` (stereo not given): the Potency result was “inactive”.

For the compound `Nc1nc(N)c2nc(-c3ccccc3)c(N)nc2n1`, the Potency entry was “inactive”.

In the case of `Cc1ccc(C)c(S(=O)(=O)O)c1`, the Potency result was “inactive”.

Take `C1CCCNCC1`: the Potency entry is “inactive”.

Regarding `CC(C)c1ccc(C(C)C)cc1`, the Potency result was “inactive”.

For the compound `Cc1ccccc1Cl`, the Potency entry was “inactive”.

With `O=[N+]([O-])c1cc(C(F)(F)F)ccc1Cl`, the Potency result is “inactive”.

Consider `O=c1c(O)c(-c2ccc(O)c(O)c2)oc2cc(O)cc(O)c12`, for which the Potency result is “inactive”.

Regarding `CC(C)(C)NC[C@H](O)COc1nsnc1N1CCOCC1`, the Potency result is “inactive”.

With `CCCCCC(C)=O`, the Potency entry was “inactive”.

In the case of `O=C(O)C1=NN(c2ccc(S(=O)(=O)O)cc2)C(=O)C1`, the Potency entry is “inactive”.

In the case of `CCCCCCCCCCCC(=O)N(C)CC(=O)O`, the Potency result is “inactive”.

Turning to `CC/C(C)=N/O`, the Potency result was “inactive”.

Take `O=C(Cl)c1ccc(C(=O)Cl)cc1`: the Potency result is “inactive”.

In the case of `CCc1cccc(O)c1`, the Potency entry is “inactive”.

Consider `CCCCCCCCCCCCCC(=O)O`, for which the Potency result is “inactive”.

In the case of `NC(=O)NC(N)=O`, the Potency result is “inactive”.

As to `CCCOCC(C)O` (stereo not given), the “viability change, negative = cytotoxic” value was -1.26%.

Turning to `CC[N+](CC)(CC(=O)Nc1c(C)cccc1C)Cc1ccccc1`, the Potency entry is “inactive”.

With `CCn1cc(C(=O)O)c(=O)c2cc3c(cc21)OCO3`, the Potency entry is “inactive”.

Take `CCc1cccc(CC)c1N`: the Potency entry is “inactive”.

With `Cc1ccc(Cl)cc1`, the Potency entry is “inactive”.

Turning to `Cc1ccc([N+](=O)[O-])cc1N`, the “viability change, negative = cytotoxic” value was -5.74%.
